# Hits are enriched below; roughly 20% of the tested compounds scored in any of these assays.
# Pf growth 48h: Primary qHTS for delayed death inhibitors of the malarial parasite plastid, 48 hour incubation. P. falciparum luciferase growth in erythrocytes, 48 h. Potency, µM (top dose mostly 28.7 µM), inactives show at the highest dose activity change, negative = inhibition, usual class: inhibitors. actives 5.9% (n = 310,000). AID 504832, 2011; note: potency is the fitted concentration of half-maximal effect; % is set by controls: 0 for no effect and ±100 for the full control effect
#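 A one-generation exposure of luciferase-tagged malaria parasites in RPMI 1640/Albumax erythrocyte culture, 37 C and 5% CO2. Inhibition is inferred from decreased luminescence after adding detection reagent.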
# Pf growth 96h: Primary qHTS for delayed death inhibitors of the malarial parasite plastid, 96 hour incubation | P. falciparum luciferase reporter growth, 96 h | Potency, µM (highest dose often 28.7 µM), for inactives: top-dose activity change, negative = inhibition, hits mostly inhibitors | actives 6.9% (n = 320,000); note: potency is the fitted concentration of half-maximal effect; % is set by controls: 0 for no effect and ±100 for the full control effect
#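 P. falciparum expressing integrated firefly luciferase, in erythrocytes at 2% hematocrit, 0.05% parasitemia, incubated with compounds 96 h at 37 C, 5% CO2. Growth inhibition read as loss of luminescence; two-generation exposure targets delayed-death apicoplast inhibitors.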
# HCMV antiviral: qHTS Assay for inhibitors of the human cytomegalovirus (HCMV); HFF cells, HCMV-luciferase reporter, 72 h; active compounds read low; activity change, negative = inhibition, % at 57.5 µM; actives 4.5% (n = 410,000); AID 1259415, 2018; in the data active = activity change below about -60%; inconclusive = no clear call, values can overlap the other calls; inactive = above about -39%; note: % is set by controls: 0 for no effect and ±100 for the full control effect
#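 After 16 h attachment at 37C, HFF cells received test compound and HCMV-luciferase (1 PFU/cell); reporter luminescence read 72 h later, data normalized against buffer-only and known inhibitor Salinomycin.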
# Cycloheximide cs: Cycloheximide Counterscreen for Small Molecule Inhibitors of Shiga Toxin. actives 12% (n = 300,000). cell reporter, cycloheximide protein synthesis inhibition counterscreen. AID 2314, 2010. max response, %; in the data active = max response mostly above about 13%, no sharp cut-off; inactive = mostly below about 14%; note: read at 38.3 µM for the half of the compounds with a filed dose; 0% is about no effect
# Shiga toxin inh: A qHTS for Small Molecule Inhibitors of Shiga Toxin | Vero cells, Shiga toxin protein synthesis inhibition reporter | inhibition, % at 38.7 µM | actives 9.2% (n = 290,000); in the data active = inhibition mostly above about 28%, no sharp cut-off; inactive = mostly below about 43%; note: 0% is about no effect
# * marks the source's active call; other numbers are inactive results; u = inconclusive; x = no result given; [ ] = another dose, or the depositor's remark. Unless noted, calls come from the whole dose curve; as a rule, active = well fitted inhibition curve with a large enough effect; inconclusive = small, poorly fitted or top-dose-only effect, or another doubt; inactive = no such curve, though single readings can be large or run the other way.
SMILES,Pf growth 48h,Pf growth 96h,HCMV antiviral,Cycloheximide cs,Shiga toxin inh
FC(F)(F)c1ccccc1CNCc1ccc2c(c1)OCO2,1%,353%,-13,1,-3
CC1(OC(=O)CCc2ccccc2)C(=O)C=C2C=C(c3ccc(C#N)cc3)N(C3CC3)C=C2C1=O (centres undefined),13µM*,u,-24,-4,-14
CC(=O)c1cccc(NC(=O)c2cc(Cl)sc2Cl)c1,55%,97%,33,25*,39*
CCOc1ccc(NC(=O)Cn2c(=O)n(CCCS(=O)(=O)C3CCCCC3)c(=O)c3ccccc32)cc1,x,x,10,x,x
Cc1cc(C(=O)NC2CCCN(Cc3ccccc3F)C2)n[nH]1 (centres undefined),-1%,u,-3,-1,-12
O=C1CCCC2=C1C(c1ccncc1)Nc1ccccc1N2 (centres undefined),x,10µM*,-8,1,-2
CCC(=O)NC(=S)Nc1ccc(NC(=O)c2ccc(OC)cc2)cc1,5%,u,-21,-2,-11
O=C(CC1C(=O)NCCN1CC1CCCCC1)NC1(c2ccccc2)CC1 (centres undefined),10%,-5%,-25,1,-4
Cn1c(-c2ccc(F)cc2)cnc1NCc1cc2c(cc1[N+](=O)[O-])OCO2,12µM*,40%,12,33*,28
COc1ccccc1CCC(=O)NNC(=O)c1cccs1,x,x,158,x,x
CCOC(=O)/C(C#N)=C/c1cc(C)n(-c2ccccc2)c1C,x,-25%,u,50*,111*
Cc1ccsc1CN(C)c1ncnc2ccc(-c3ccoc3)cc12,x,x,-17,x,x
CCOc1ccc(CCNC(=O)Cn2nc(CC)n3c(cc4c(OC)cccc43)c2=O)cc1OCC,x,x,5,x,x
COc1cc(NC(=O)C2(C)CCN2C(C)C)cc(OC)c1OC (centres undefined),x,x,2,x,x
CCCc1cc(C(=O)Nc2cc(C)nn2-c2ccccc2)no1,x,123%,-13,-2,3
CCc1ccc2c(c1)NC(=O)C2(C)Cc1ccc(C(F)(F)F)o1 (centres undefined),x,x,-27,x,x
NC12CC3CC(C1)CC(CO)(C3)O2,0%,8.3µM*,50,-6,-8
COc1ccccc1C(=O)Nc1ccccc1OCc1cc(=O)n2cc(C)sc2n1,x,x,3,x,x
O=C(NCc1ccccc1)c1cccnc1Sc1ccccc1,-6%[0.00184 µM],-8%,54,4,-9
CN(C(=O)c1nn(C)c2c1CSc1ccccc1-2)c1ccc(F)cc1,25%,-1%,153,-2,-3
Cc1ccc(S(=O)(=O)NCC(=O)OCC(=O)c2cccs2)cc1,-2%,13µM*,0,4,-14
CCCCC(=O)N1C/C=C\C(c2ccc(OC)cc2)N(Cc2ccc(F)cc2)C(=O)C1Cc1ccccc1 (centres undefined),x,x,x,-5,3
CC(C)(C)Nc1nc2cc([N+](=O)[O-])ccc2o1,33%,32%,40,17*,48*
Cc1ccc(/C=N/Nc2nc3ccccc3s2)o1,271%,u,-15,43*,75*
CC1(C)CC(=O)C2=C(C1)Nc1ccccc1S2,u,u,35,5,-13
SMILES,Pf growth 48h,Pf growth 96h,HCMV antiviral,Cycloheximide cs,Shiga toxin inh
C=CCOc1ccccc1CNc1ccc2c(c1)OCCO2,64%,-48%,x,27*,53*
CN1CCN(c2nc(-c3ccc(Br)cc3)nnc2-c2ccccc2)CC1,u,-6%,35,22*,11
O=C(CSc1ccc(-c2ccccn2)nn1)NCc1ccc(F)cc1,-21%,u,18,5,36
COc1cc(C)c(CN2CCN(S(=O)(=O)c3ccc(Cl)s3)CC2)cc1OC,u,u,-12,x,x
CNC(=O)N(O)C1N(/N=C/c2ccc(SC)cc2)C(=S)SC1(C)C (centres undefined),-11%[0.00184 µM],0%,-22,1,4
COc1ccc(Nc2ncnc3ccc(Br)cc23)cc1OC,u,34%,x,-5,2
CCN1CCN(C2=NC(=O)/C(=C/c3ccc(C)o3)S2)CC1,-2%,13µM*,17,25,4
Cc1cc(C)c(S(=O)(=O)N2CCCCCC2)cc1Br,-28%,13%,u,-2,-9
CCN(CC)C(=O)CSc1nnc(CNc2ccc(F)cc2)o1,5%,u,-2,9,-7
O=C(O)CCN1C(=O)C2C3C=CC(C3)C2C1=O (centres undefined),-4%,u,-10,2,2
O=[N+]([O-])c1ccc(N2CCCCCC2)c([N+](=O)[O-])c1,7%,7%,40,7,-3
CCOC(=O)C1=C(C)NC(=O)NC1c1ccc(-c2ccccc2F)o1 (centres undefined),-14%,-17%,-61*,9,12
Cc1nc2sccn2c1-c1csc(NCc2ccccc2)n1,13µM*,74%,-72*,14,29
CCC(CC)NC(=O)Cc1ccc(S(=O)(=O)N2CCOCC2)s1,x,-18%,14,-5,-3
COCCn1c(SCc2nc3ccccc3s2)nc2ccccc21,52%,-5%,61,37*,147*
O=C(N/N=C/c1ccc(F)cc1)c1ccncc1,19%,16%,1,0,x
Cc1cc(C)c2nc(N(Cc3cccnc3)C(=O)c3ccc(S(=O)(=O)N(C)C)cc3)sc2c1,x,x,0,x,x
Cc1[nH]n(C(N)=S)c(=O)c1N=Nc1cccc([N+](=O)[O-])c1C,u,7%,x,57*,51*
CCOC(=O)c1c(C)c(C(=O)Nc2ccc3c(c2)OCO3)c(C)n1C,u,-35%,3,14,41*
CCc1ccc(C(=O)Nc2nc3ccccc3[nH]2)cc1,-60%,-29%,-101*,-10,-12
CC(=O)N[C@@H](CC(=O)O)C(=O)N[C@@H](CCC(=O)O)C(=O)O,u,4.3µM*,x,x,x
Oc1ccc(/C=N/Nc2cccc(Cl)n2)c(O)c1,138%,-63%,166,42*,47*
CCc1nn2c(=O)cc(COC(=O)c3ccco3)nc2s1,x,x,-9,x,x
COCCNC(=O)C1CCC(CNS(=O)(=O)c2ccc3c(c2)CC(C)N3C(C)=O)CC1 (centres undefined),x,x,-9,x,x
COC(=O)c1cccc(NS(=O)(=O)c2ccc(OC)c(C(=O)N3CCOCC3)c2)c1C,9%,0%,-4,-3,-3
COC(=O)[C@]1(Cc2ccccc2)N[C@H](c2ccc(-c3ccc4c(c3)OCO4)cc2)[C@@H]2C(=O)N(C)C(=O)[C@@H]21,u,u,-2,x,x
Cc1ccc(OCc2cn3cccnc3n2)cc1,92%,205%,85,55*,104*
CC1CCc2onc(C(=O)N3CCN(c4cccc(Cl)c4)CC3)c2C1 (centres undefined),x,x,-60*,x,x
CSc1ccccc1C(=O)Nc1ccc2c(c1)OCO2,24%,u,101,23*,26*
